High-throughput results deposited in PubChem BioAssay by National Center for Advancing Translational Sciences (NCATS).
An excerpt weighted towards active compounds, which were near 15% of everything screened.
Pf growth 48h = Primary qHTS for delayed death inhibitors of the malarial parasite plastid, 48 hour incubation | P. falciparum luciferase growth in erythrocytes, 48 h | Potency, µM (top dose mostly 28.7 µM), for the others: top-dose activity change, negative = inhibition, usual class: inhibitors | actives 5.9% (n = 310,000); also: potency is read from the fitted curve at half-maximal effect; % is scaled to controls: 0 for no effect and ±100 for the full control effect
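Erythrocytes infected with P. falciparum carrying an integrated firefly luciferase reporter (2% hematocrit, 0.1% parasitemia final) were exposed to compounds in RPMI 1640 with 0.5% Albumax at 37 C, 5% CO2. Growth inhibition was scored as reduced luminescence.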
HCV inhibitor = qHTS Assay for Inhibitors of Hepatitis C Virus (HCV) | Huh7.5.1 HCVcc-Cre infection, luciferase reporter, 44 h | actives 3.4% (n = 340,000) | Potency, µM (highest dose often 41.8 µM), for inactives: top-dose activity change, negative = inhibition, actives largely listed as inhibitors | AID 651820, 2012; also: potency is read from the fitted curve at half-maximal effect; % is scaled to controls: 0 for no effect and ±100 for the full control effect
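Luciferase read-out (15 sec integration) after a 15 min room-temperature substrate step quantifies HCVcc-Cre infection. Cells, 1,000 per well, had compound added 4 h post-plating, then virus at ~0.5 moi, and were cultured 44 h.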
Pf growth 96h = Primary qHTS for delayed death inhibitors of the malarial parasite plastid, 96 hour incubation; P. falciparum luciferase reporter growth, 96 h; Potency, µM (highest dose often 28.7 µM), for inactives: top-dose activity change, negative = inhibition, most hits filed as inhibitors; actives 6.9% (n = 320,000); AID 504834, 2011; also: potency is read from the fitted curve at half-maximal effect; % is scaled to controls: 0 for no effect and ±100 for the full control effect
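Plates of compound plus infected erythrocytes (2% hematocrit, 0.05% parasitemia final) incubate 96 hours, 37 C, 5% CO2. Detection reagent added; reduced luminescence from the parasites' luciferase reporter flags inhibition.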
Sm TGR inh = qHTS Assay for the Inhibitors of Schistosoma Mansoni Peroxiredoxins | AID 485364, 2010 | Potency, µM (doses to about 114 µM), inactives show top-dose activity change, negative = inhibition, most hits filed as inhibitors | Schistosoma mansoni thioredoxin glutathione reductase (TGR), Q962Y6 | actives 3% (n = 360,000) | purified TGR, DTNB reduction, TNB absorbance 405 nm; also: potency is read from the fitted curve at half-maximal effect; % is scaled to controls: 0 for no effect and ±100 for the full control effect; nearly all actives have a fitted effect of over 60% in size
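Kinetic colorimetric format: TGR-catalysed, NADPH-driven DTNB reduction monitored via TNB absorbance. Enzyme dispensed at 20 nM; compound exposure 15 min at room temperature before reaction start.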
SARS PLpro yeast = qHTS of Yeast-based Assay for SARS-CoV PLP | S. cerevisiae expressing SARS-CoV PLpro, growth rescue | Potency, µM (titrated, usually from 32.9 µM), without a hit: top-dose activity, positive = growth rescue, usual class: activators | actives 0.19% (n = 330,000) | AID 485353, 2010; calls by dose curve; also: potency is read from the fitted curve at half-maximal effect; 0% is about no effect; nearly all actives have a fitted effect of over 55% in size
HCMV antiviral = qHTS Assay for inhibitors of the human cytomegalovirus (HCMV); actives 4.5% (n = 410,000); activity change, negative = inhibition, % at 57.5 µM; AID 1259415, 2018; HFF cells, HCMV-luciferase reporter, 72 h; active compounds read low; in the data active = activity change below about -60%; inconclusive = no clear call, values can overlap the other calls; inactive = above about -39%; also: % is scaled to controls: 0 for no effect and ±100 for the full control effect
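Two-dose cell screen: HFF monolayers treated with compounds and infected with luciferase-expressing HCMV at 1 PFU/cell, 72 h at 37C, then lysed for luciferase measurement.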
Numbers without * were called inactive; [ ] = another dose, or the depositor's remark. Unless noted, calls follow the shape of the dose curve; as a rule, active = well fitted curve in the direction sought with a large enough effect; inconclusive = small, poorly fitted or top-dose-only effect, or another doubt; inactive = no such curve, though single readings can be large; an effect the other way counts as inactive or inconclusive.

Screening O=C1C2C3C=CC(CC3)C2C(=O)N1c1ccccc1 (configuration not stated) returned Pf growth 48h 33.6%, HCV inhibitor 9.6%, Pf growth 96h inconclusive, Sm TGR inh inconclusive, SARS PLpro yeast -1.8% and HCMV antiviral -15.4.
CCOc1ccc(CC(=O)Nc2ccc(-c3ccc4nnc(C)n4n3)cc2)cc1 was read as Pf growth 48h -14.4%, HCV inhibitor -9.9%, Pf growth 96h -11.8%, Sm TGR inh -8.7%, SARS PLpro yeast -5.6% and HCMV antiviral 46.6.
CCOC(=O)c1sc(NC(=O)CCN2C(=O)c3ccccc3C2=O)c(C(=O)OCC)c1C was read as Pf growth 48h 16.2%, HCV inhibitor inconclusive, Pf growth 96h 13.1µM*, Sm TGR inh 2.4%, SARS PLpro yeast 12.5% and HCMV antiviral 2.5.
For CCn1cc2nc(SCc3ccccc3Cl)n(Cc3ccc(OC)cc3)c(=O)c2n1 the results were Sm TGR inh 11.9% and HCMV antiviral -27.3.
Screening O=C1CNC(=O)/C1=C\N1CCN(C(c2ccccc2)c2ccccc2)CC1 returned Pf growth 48h -19.5%, HCV inhibitor inconclusive, Pf growth 96h 3.29µM*, Sm TGR inh inconclusive, SARS PLpro yeast -2.5% and HCMV antiviral 104.5.
For COCCCn1c(=N)c(C(=O)NCc2ccco2)cc2c(=O)n3ccccc3nc21 the results were Sm TGR inh 31.2% and HCMV antiviral -13.0.
CCC(=O)N(CC)C1=C(O)c2ccccc2C(=O)C1=O was read as Pf growth 48h -7.4%, HCV inhibitor inconclusive, Pf growth 96h 0.1%, Sm TGR inh 0.282µM*, SARS PLpro yeast -31.8% and HCMV antiviral -105.3*.
Cc1cc(C)cc(N/C(N)=N/c2nc(C)cc(C)n2)c1 was read as Pf growth 48h 13.1µM*, HCV inhibitor -65.9%, Pf growth 96h 4.15µM*, Sm TGR inh 0.0%, SARS PLpro yeast 20.4% and HCMV antiviral 38.3.
O=C(Cc1ccccc1F)Nc1cccc(S(=O)(=O)N2CCOCC2)c1 was read as HCV inhibitor -14.6%, SARS PLpro yeast 2.2% and HCMV antiviral 9.7.
COc1ccccc1NC(=S)N(Cc1cccnc1)Cc1ccccc1Cl was read as Pf growth 48h inconclusive, HCV inhibitor inconclusive, Pf growth 96h inconclusive, Sm TGR inh 6.3%, SARS PLpro yeast -2.0% and HCMV antiviral -14.8.
CCCCn1cc2c(c1-c1ccc(Cl)cc1)c(=O)n(C)c(=O)n2C was read as Sm TGR inh -12.9% and HCMV antiviral 1.6.
CCN1CCN(S(=O)(=O)c2ccc(Cl)c(C(=O)N(C)C(c3ccccc3)c3ccccc3)c2)CC1 was read as Pf growth 48h 9.28µM*, HCV inhibitor inconclusive, Pf growth 96h 13.1µM*, Sm TGR inh 30.5%, SARS PLpro yeast -1.3% and HCMV antiviral inconclusive.
Cc1cc(C)c2nc(N3CCCC(C(=O)NCCCN4CCOCC4)C3)sc2c1 (configuration not stated) was read as Pf growth 48h 7.4%, HCV inhibitor inconclusive, Sm TGR inh 3.7%, SARS PLpro yeast -2.1% and HCMV antiviral 88.9.
`CCn1c(=O)cc(C(=O)OC)sc1=Nc1ccc(F)c(F)c1` gave HCV inhibitor 12.6µM*, Pf growth 96h -35.0%, Sm TGR inh 11.3%, SARS PLpro yeast -12.4% and HCMV antiviral 146.1.
`CC1CCN(c2nc3ccc(C(=O)N4CCN(Cc5ccc6c(c5)OCO6)CC4)cc3s2)CC1` gave HCV inhibitor 3.16µM*, Pf growth 96h 4.15µM*, Sm TGR inh 1.8%, SARS PLpro yeast 8.1% and HCMV antiviral inconclusive.
For CCOC(=O)NC1(NC2CCCCC2)Oc2ccccc2O1 the results were Pf growth 48h -29.5%, HCV inhibitor inconclusive, Pf growth 96h -8.2%, Sm TGR inh 15.8µM*, SARS PLpro yeast inconclusive and HCMV antiviral inconclusive.
